Experimental data reported in PubChem BioAssay AID1159580 (chemical genetic matrix, 2015).
Values joined by “and” are separate entries in the source; they are usually repeats but may differ in a detail not shown here. Equal entries are not always repeated. The campaign covered roughly 5,500 compounds. About 2,000 (36%) were called active. Another 18% or so got no clear call; they are omitted. Cut-off read from the data, not from the text of the source: active = normalized growth mostly below about 0.91 (no sharp cut-off); inconclusive = no clear call, values can overlap the other calls; inactive = mostly above about 0.92. This is one part of the list.

Assay: chemical genetic growth profiling, strain panel (AID 1159580);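 note: tested at 20 µM; growth read once vehicle control cultures reached saturation at 30 °C; 1 = growth at the plate median or of vehicle wells; lower values mean less growth of the strain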
Details: S. cerevisiae deletion strains, growth OD

Measured: normalized growth

CCCCCCOc1ccccc1C(N)=O
inactive: locus YAL021C, strain ccr4, hits give low values 1.04 | locus YAL030W, strain snc1, hits give low values 0.939 | locus YBR231C, strain swc5, hits give low values 0.922 | locus YBR279W, strain paf1, hits give low values 0.934 | locus YCR088W, strain abp1, hits give low values 0.94 | locus YDL005C, strain med2, hits give low values 0.964 | locus YDL040C, strain nat1, hits give low values 0.948 | locus YDR001C, strain nth1, hits give low values 0.949 | locus YDR069C, strain doa4, hits give low values 0.989 | locus YDR195W, strain ref2 1.05 | locus YDR334W, strain swr1, hits give low values 0.959 | locus YDR335W, strain msn5, hits give low values 0.956 | locus YEL037C, strain rad23, hits give low values 0.943 | locus YEL061C, strain CIN8 (second series), hits give low values 0.935 | locus YER016W, strain bim1, hits give low values 0.928 | locus YER111C, strain swi4, hits give low values 0.941 | locus YFR010W, strain ubp6, hits give low values 0.985 | locus YGL167C, strain pmr1, hits give low values 0.92 | locus YGL173C, strain kem1, hits give low values 0.939 | locus YGL227W, strain vid30, hits give low values 0.947 | locus YHR013C, strain ard1, hits give low values 0.916 | locus YHR027C, strain rpn1, hits give low values 0.945 | locus YHR079C, strain IRE1, hits give low values 0.924 | locus YJL092W, strain hpr5, hits give low values 0.919 | locus YJL115W, strain asf1, hits give low values 0.96 | locus YJL154C, strain vps35, hits give low values 0.959
active: locus YAL013W, strain DEP1, hits give low values 0.662 | locus YAL026C, strain drs2, hits give low values 0.75 | locus YBL061C, strain skt5, hits give low values 0.893 | locus YBR009C, strain hhf1, hits give low values 0.862 | locus YBR021W, strain FUR4, hits give low values 0.84 | locus YBR023C, strain chs3, hits give low values 0.81 | locus YBR171W, strain sec66, hits give low values 0.857 | locus YBR229C, strain ROT2, hits give low values 0.86 | locus YCL011C, strain gbp2, hits give low values 0.897 | locus YCL016C, strain dcc1, hits give low values 0.874 | locus YCL029C, strain bik1, hits give low values 0.38 | locus YCL069W, strain vba3, hits give low values 0.849 | locus YDL035C, strain GPR1, hits give low values 0.553 | locus YDL074C, strain BRE1, hits give low values 0.443 | locus YDL101C, strain DUN1, hits give low values 0.505 | locus YDL134C, strain PPH21, hits give low values 0.513 | locus YDL185W, strain tfp1, hits give low values 0.636 | locus YDL192W, strain arf1, hits give low values 0.654 | locus YDR101C, strain arx1, hits give low values 0.655 | locus YDR137W, strain rgp1, hits give low values 1.39 [resistant] | locus YDR150W, strain NUM1, hits give low values 0.744 | locus YDR159W, strain sac3, hits give low values 0.784 | locus YDR162C, strain NBP2, hits give low values 0.338 | locus YDR297W, strain sur2, hits give low values 0.914 | locus YDR318W, strain mcm21, hits give low values 0.41 | locus YDR388W, hits give low values 0.71 | locus YDR392W, strain spt3, hits give low values 0.335 | locus YDR502C, strain sam2, hits give low values 0.546 | locus YEL003W, strain gim4, hits give low values 0.867 | locus YEL061C, strain CIN8, hits give low values 0.449 | locus YER015W, strain faa2, hits give low values 0.892 | locus YER110C, hits give low values 0.544 | locus YER155C, strain BEM2 (second series), hits give low values 0.249 | locus YER155C, strain BEM2, hits give low values 0.304 | locus YER167W, strain BCK2, hits give low values 0.367 | locus YGL078C, strain dbp3, hits give low values 0.864 | locus YGL086W, strain mad1, hits give low values 0.439 | locus YGL240W, strain doc1, hits give low values 0.789 | locus YGL248W, strain PDE1, hits give low values 0.612 | locus YGL253W, strain hxk2, hits give low values 0.824 | locus YGR135W, strain pre9, hits give low values 0.533 | locus YGR229C, strain SMI1, hits give low values 0.144 | locus YGR252W, strain gcn5, hits give low values 0.446 | locus YHR030C, strain SLT2, hits give low values 0.0615 and 0.831 | locus YHR079C, strain IRE1 (second series), hits give low values 0.646 | locus YHR094C, strain hxt1, hits give low values 0.765 | locus YHR129C, strain ARP1, hits give low values 0.474 | locus YHR142W, strain chs7, hits give low values 0.692 | locus YHR200W, strain rpn10, hits give low values 0.804 | locus YIL066C, strain RNR3, hits give low values 0.188 | locus YIL073C, strain SPO22, hits give low values 0.535 | locus YIL125W, strain kgd1, hits give low values 0.796 | locus YIR030C, strain dcg1, hits give low values 0.615 | locus YJL095W, strain BCK1 (second series), hits give low values 0.704 | locus YJL095W, strain BCK1, hits give low values 0.0726 and 0.863 | locus YJL129C, strain trk1, hits give low values 0.755 | locus YJL134W, strain LCB3, hits give low values 0.868 | locus YJL164C, strain tpk1, hits give low values 0.863 | locus YJL166W, strain qcr8, hits give low values 0.822 | locus YJL168C, strain set2, hits give low values 0.826 | locus YJL187C, strain SWE1 (second series), hits give low values 0.612 | locus YJL187C, strain SWE1, hits give low values 0.917
